RGS12 GoLoco inh: qHTS Assay for Inhibitors of RGS12 GoLoco Motif Activity (Red Fluorophore); Guanine nucleotide-binding protein G(i) subunit alpha-1 (Homo sapiens), P63096; Gai1:RGS12 GoLoco peptide FP, rhodamine, 10 min; Potency, µM (titrated, usually from 61.6 µM), for inactives: at the highest dose activity, negative = inhibition, actives largely listed as inhibitors; 230,000 compounds, 0.44% hits; AID 880, 2007; active means well fitted inhibition curve with a large enough effect, not every such curve was filed as active; inactive means no such curve, though single readings can be large or run the other way; further: potency means the concentration at half of the fitted maximal effect; on the % scale 0 is the no-effect control and ±100 the full control effect; nearly all actives have a fitted effect of over 30% in size
Menin-MLL TR inh: qHTS Assay for Inhibitors Targeting the Menin-MLL Interaction in MLL Related Leukemias: Competition With Texas Red Labeled MLL-derived Mutant Peptide. O00255. Menin + Texas Red MLL mutant peptide, fluorescence polarization. Potency, µM (highest dose often 61.6 µM), inactives show top-dose FP activity change, negative = inhibition, most hits filed as inhibitors. 270,000 compounds, 0.23% hits. AID 1768, 2009; active means well fitted inhibition curve with a large enough effect in the polarisation, with a control signal flat, not every such curve was filed as active; inconclusive means small, poorly fitted or top-dose-only effect, or effect the other way, or a change in a side signal; inactive means no such curve, though single readings can be large or run the other way; the % refers to the polarisation; further: potency means the concentration at half of the fitted maximal effect; % of control where 0% means no effect
Tb PFK inh-1: qHTS Assay to Find Inhibitors of T. brucei phosphofructokinase; T. brucei PFK, ADP-Glo luminescence; Potency, µM (series often up to 57.5 µM), for inactives: top-dose activity, negative = inhibition, usual class: inhibitors; 330,000 compounds, 0.17% hits; AID 485367, 2010;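 further: potency means the concentration at half of the fitted maximal effect; 0% = uninhibited 1x PFK enzyme wells and -100% = no-enzyme wells; nearly all actives have a fitted effect of over 60% in size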
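1.25 nM PFK with 0.5 mM F6P and 0.1 mM ATP in 0.1 M TEA pH 8.0, 5 mM MgCl2, incubated 45 min at room temperature; ADP measured by ADP-Glo luminescence; compounds titrated up to 57 uM.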
CXXC DNA block: qHTS Fluorescence Polarization Assay for Inhibitors of MLL CXXC domain - DNA interaction. Histone-lysine N-methyltransferase 2A (Homo sapiens), Q03164. MLL-CXXC / FITC-HOXA9 DNA fluorescence polarization. Potency, µM (top dose mostly 115 µM), for the others: at the highest dose activity change, negative = inhibition, most hits filed as inhibitors. 290,000 compounds, 0.037% hits. AID 2662, 2010; active means well fitted inhibition curve with a large enough effect in the polarisation, with a control signal flat, not every such curve was filed as active; inconclusive means small, poorly fitted or top-dose-only effect, or effect the other way, or a change in a side signal; inactive means no such curve, though single readings can be large or run the other way; the % refers to the polarisation; further: potency means the concentration at half of the fitted maximal effect
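Fluorescence polarization: 7 uM MLL-CXXC (stock) preincubated 5 min with compounds, then 50 nM fluorescein-HOX-A9 DNA (stock) added; 30 min ambient. Buffer 50 mM Tris-HCl pH 7.5, 50 mM NaCl, 1 mM DTT, 0.05% BSA.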
Menin MLL FP FL: qHTS Assay for Inhibitors Targeting the Menin-MLL Interaction in MLL Related Leukemias: Competition With Fluorescein Labeled MLL-derived Peptide; 290,000 tested, under 10 active; FP activity change, % at 61.4 µM; Fluorescence polarization, fluorescein-MLL peptide displacement from menin; active means well fitted curve in the direction sought with a large enough effect in the polarisation, not every such curve was filed as active; inconclusive means small, poorly fitted or top-dose-only effect, or effect the other way, or a change in a side signal; inactive means no such curve, though single readings can be large or run the other way; the % refers to the polarisation; further: % of control where 0% means no effect
Tb PFK KinaseGlo: Tb PFK orthogonal confirmatory assay using ATP depletion (Kinase-Glo Plus) as an alternative measure of Tb PFK activity: Hit Validation; Potency, µM (doses to about 57.5 µM), for the others: at the top dose inhibition; AID 504636, 2011; Tb PFK enzyme, ATP depletion, Kinase-Glo Plus luminescence; 1,100 compounds, 47% hits; shares compounds with Tb PFK inh-1; calls by dose curve; further: potency means the concentration at half of the fitted maximal effect; nearly all actives have a fitted effect of over 60% in size
Tb PFK inh-2: Inhibitors of T. brucei phosphofructokinase: Hit Validation. shares compounds with Tb PFK inh-1. Potency, µM (doses to about 57.5 µM), for the others: top-dose activity change, negative = inhibition, most hits filed as inhibitors. purified T. brucei PFK, ADP-Glo luminescence, 45 min. 1,100 compounds, 41% hits;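 further: potency means the concentration at half of the fitted maximal effect; plate controls were full PFK enzyme control for no effect and no enzyme control for full effect; nearly all actives have a fitted effect of over 60% in size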
Starred values were filed as active, the others as inactive; ? = inconclusive; / = not tested or not shown; [ ] = remark or other dose. A selection: hits, their analogues and other compounds. The true share with any hit is near 0.43%. Unless noted, the call rests on the fitted dose curve; in most records, active means well fitted inhibition curve with a large enough effect; inconclusive means small, poorly fitted or top-dose-only effect, or effect the other way; inactive means flat fitted curve, though single readings scatter.

SMILES	RGS12 GoLoco inh	Menin-MLL TR inh	Tb PFK inh-1	CXXC DNA block	Menin MLL FP FL	Tb PFK KinaseGlo	Tb PFK inh-2
O=c1c2c([N+](=O)[O-])cc([N+](=O)[O-])cc2sn1Cc1ccccc1	/	?	2.7µM*	6%	?	?	21µM*
CN1CCc2cccc3c2[C@@H]1Cc1ccc(O)c(O)c1-3	7%	-1%[24.8 µM]	4.3µM*	21%	?	1.7µM*	6µM*
O=C(O)c1cccc(-n2cccc2/C=N/O)c1	-10%	10%	21µM*	7%	4	?	?
Cc1cc(NS(=O)(=O)c2ccc(NC(=O)Cc3ccc([N+](=O)[O-])cc3)cc2)no1	/	15%	2.4µM*	-5%	1	0.85µM*	1.5µM*
Cc1noc(NS(=O)(=O)c2ccc(NC(=O)COc3ccc(C#N)cc3)cc2)c1C	/	/	13µM*	/	/	6.7µM*	21µM*
O=C(O)c1ccc(-n2cccc2/C=C2/NC(=O)N(c3ccccc3)C2=O)cc1	-9%	/	?	-10%	18	?	19µM*
NC[C@@H](O)c1ccc(O)c(O)c1	0%	-19%	/	/	-7	/	/
CCCCC/C=C\C/C=C\C/C=C\C=C\C(=O)CCCC(=O)O	3%	4%	/	/	-3	/	/
CCCN1CCc2cccc3c2C1Cc1ccc(O)c(O)c1-3 (configuration not stated)	22%	2%	/	?	1	/	/
Nc1nnc(Cc2cccc(Br)c2)s1	1%	/	?	1%	2	21µM*	30µM*
O=C(O)c1ccc(-n2cccc2/C=C2/NC(=O)N(c3cccc(Cl)c3)C2=O)cc1	10%	3%	-25%	4%	19	/	/
C=C[C@@H](C)[C@](C)(O)c1ccccc1	2%	14%	/	/	0	/	/
CC(=O)N1CCN(c2ccc(NC(=O)c3ccc(Cl)c([N+](=O)[O-])c3)cc2)CC1	/	12%	?	-24%	3	?	30µM*
COC(=O)C1CCN(C(=O)COC(=O)c2cc(-c3ccccc3)nc3ccc(OC)cc23)CC1	/	/	?	/	/	?	?
Clc1nssc1=Nc1nncs1	/	/	4.3µM*	/	/	12µM*	9.5µM*
CC(=O)c1sc(-c2ccc(Cl)cc2)nc1C	12%	1%	-4%	-8%	0	/	/
CC(C)CCOc1ccc(N)cc1	/	-17%	/	/	-2	/	/
C=C(C)C(=O)OCCOCC	/	-8%	/	/	1	/	/
COc1ccc(C(=O)Nc2cc(C(C)=O)c(C)oc2=O)cc1	8%	3%	-1%	8%	2	/	/
Cc1cc(=O)[nH]c(SCC(=O)Nc2nonc2C)n1	/	17%	0%	5%	5	/	/
CSc1ccccc1NC(=S)Nc1ccc(S(N)(=O)=O)cc1	5%	7%	0%	15%	-4	/	/
O=C1/C(=C\c2ccc(O)c(O)c2)Oc2c1ccc(O[C@@H]1O[C@H](CO)[C@@H](O)[C@H](O)[C@H]1O)c2O	/	50%	/	/	26	/	/
COc1c(OC2OC(C(=O)O)C(O)C(O)C2O)cc(O)c2c(=O)cc(-c3ccccc3)oc12 (configuration not stated)	9%	-21%	-19%	0%	0	/	/
Cc1ccc(S(=O)(=O)c2cc(OC(=O)c3ccco3)ccc2OC(=O)c2ccco2)cc1	6%	/	-5%	148%	/	/	/
COc1ccccc1NC(=O)CCCCCN1C(=O)c2cccc([N+](=O)[O-])c2C1=O	/	-1%	0%	-11%	-3	/	/
SMILES	RGS12 GoLoco inh	Menin-MLL TR inh	Tb PFK inh-1	CXXC DNA block	Menin MLL FP FL	Tb PFK KinaseGlo	Tb PFK inh-2
CC[C@H](C)[C@H](N)C(=O)N[C@@H](CCCNC(=N)N)C(=O)N[C@@H](CCC(N)=O)C(=O)NCC(=O)N1CCC[C@H]1C(=O)N[C@@H](CCCCN)C(=O)N[C@@H](CCC(=O)O)C(=O)N1CCC[C@H]1C(=O)N[C@@H](Cc1ccccc1)C(=O)N[C@@H](CCCNC(=N)N)C(=O)N[C@@H](CC(=O)O)C(=O)N[C@@H](Cc1ccc(O)cc1)C(=O)N[C@H](C(=O)N[C@@H](CC(=O)O)C(=O)N[C@@H](CCCNC(=N)N)C(=O)N[C@@H](Cc1ccccc1)C(=O)N[C@@H](Cc1ccc(O)cc1)C(=O)N[C@@H](CCCCN)C(=O)N[C@H](C(=O)N[C@@H](CC(C)C)C(=O)O)[C@@H](C)O)C(C)C	/	10%	/	/	0	/	/
COc1cc(Cl)c(C)cc1NC(=O)c1ccc2c(SCC(=O)O)c3c(nc2c1)CCCC3	0%	26%	3%	0%	1	/	/
CCCC[C@]12Cc3c(ccc4ccccc34)C(O1)C1=C(O2)C(=O)c2ccccc2C1=O	/	-5%[11.7 µM]	-1%[11.5 µM]	-7%[23 µM]	4[11.7 µM]	/	/
CC(C)c1nnc(NC(=O)c2nc(S(=O)(=O)Cc3ccc(F)cc3)ncc2Cl)s1	/	/	3%	?	/	/	/
CN(C)CCn1nnnc1SCC1=C(C(=O)O)N2C(=O)[C@@H](NC(=O)Cc3csc(N)n3)[C@H]2SC1	/	/	12µM*	/	/	6%	-7%
Cc1c(C(=O)O)cccc1-c1ccc(/C=N/Nc2ccc(Br)cc2)o1	8%	?	-8%	14%	?	/	/
Cc1cccc(-c2nnn3c2nc(NCCc2ccc(S(N)(=O)=O)cc2)c2ccccc23)c1	-6%	?	-4%	0%	7	/	/
CC(C)CNC(=O)c1cccc(NC(=O)c2ccc(Cl)c([N+](=O)[O-])c2)c1	-3%	?	24µM*	-14%	3	11µM*	21µM*
NS(=O)(=O)c1ccc(NC(=S)Nc2cc(Cl)c(Cl)cc2Cl)cc1	9%	3%	?	17%	4	27µM*	?
Cc1nc2cc(NC(=O)COc3ccc(C#N)cc3)ccc2n1-c1ccccc1	57%	-1%	21µM*	1%	-3	?	?
Cc1ccc(C(=O)Nc2cccc3[nH]c(C(F)(F)F)nc23)cc1	/	28%	?	-4%	1	?	?
Cc1ccc(N/C=C(\C2OC(=O)c3ccccc32)[N+](=O)[O-])c(C)c1 (configuration not stated)	-1%	-5%	?	-1%	-17	1%	0%
O=C(Nc1nc(-c2ccco2)c(-c2ccco2)s1)c1cnccn1	/	/	12µM*	/	/	1%	0%
CC(=O)NCCC(=O)Nc1cc(S(=O)(=O)N2CCOCC2)ccc1N1CCCC1	/	/	-3%	/	/	/	/

From PubChem BioAssay
